PubChem BioAssay (NCATS)
Records with an inconclusive call do not appear. Active and inactive are the calls of the source. Unless noted, calls come from the whole dose curve; as a rule, active = well fitted curve in the direction sought with a large enough effect; inconclusive = small, poorly fitted or top-dose-only effect, or another doubt; inactive = no such curve, though single readings can be large; an effect the other way counts as inactive or inconclusive.

Experiments:
[1] = qHTS for Inhibitors of Plasmodium falciparum (DD2) proliferation (AID 504314); note: potency is the fitted concentration of half-maximal effect
Summary of the method: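 Erythrocytes infected with P. falciparum (0.3% parasitemia, 2.5% hematocrit final) were incubated with compounds for 72 h at 37C, 5% CO2. Parasite DNA was detected by SYBR Green I fluorescence after saponin/Triton lysis, normalized to artemisinin (0.29 uM) and DMSO controls.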

[2] = qHTS for Inhibitors of Plasmodium falciparum (GB4) proliferation (AID 504315); note: nearly all actives have a fitted effect of over 50% in size; note: potency is the fitted concentration of half-maximal effect
Summary of the method: (§1)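 Erythrocytes infected with P. falciparum line (0.3% parasitemia, 2.5% hematocrit final) incubated with compounds 72 h at 37 °C, 5% CO2; SYBR Green lysis buffer added, fluorescence read next day. Normalized to 0.29 uM artemisinin and DMSO.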

[3] = qHTS for Inhibitors of Plasmodium falciparum (7G8) proliferation (AID 504316); note: nearly all actives have a fitted effect of over 65% in size; note: potency is the fitted concentration of half-maximal effect
Summary of the method: as §1

[4] = qHTS for Inhibitors of Plasmodium falciparum (HB3) proliferation (AID 504318); note: nearly all actives have a fitted effect of over 60% in size
Summary of the method: as §1

[5] = qHTS for Inhibitors of Plasmodium falciparum (CP250) proliferation (AID 504320); note: potency is the fitted concentration of half-maximal effect
Summary of the method: as §1

[6] = target: Mitogen-activated protein kinase 10 (Mus musculus) (UniProt Q61831); assay: JNK3 AlphaScreen Assay (AID 530; active = well fitted curve in either direction with a large enough effect, not every such curve was filed as active;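 note: kinase came from lysate of stimulated human HepG2 cells; signal reports phosphorylation of biotinylated GST-cJun 1-79 at Ser73 with 10 µM ATP; series mostly up to about 57 µM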)
Summary of the method: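 Room-temperature AlphaScreen kinase assay; pre-activated HepG2 lysate as JNK3 source, biotin-GST-cJun(1-79) substrate, 10 uM ATP, compound 15 min preincubation.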

[7] = target: 3',5'-cyclic-AMP phosphodiesterase 4B (Homo sapiens) (UniProt Q07343); assay: qHTS Assay for Inhibitors of PDE-IV (AID 607; active = well fitted activation curve with a large enough effect in the main read-out, with a control signal flat, not every such curve was filed as active)
Sequence of 3',5'-cyclic-AMP phosphodiesterase 4B (Homo sapiens) (Q07343 whole entry, looked up): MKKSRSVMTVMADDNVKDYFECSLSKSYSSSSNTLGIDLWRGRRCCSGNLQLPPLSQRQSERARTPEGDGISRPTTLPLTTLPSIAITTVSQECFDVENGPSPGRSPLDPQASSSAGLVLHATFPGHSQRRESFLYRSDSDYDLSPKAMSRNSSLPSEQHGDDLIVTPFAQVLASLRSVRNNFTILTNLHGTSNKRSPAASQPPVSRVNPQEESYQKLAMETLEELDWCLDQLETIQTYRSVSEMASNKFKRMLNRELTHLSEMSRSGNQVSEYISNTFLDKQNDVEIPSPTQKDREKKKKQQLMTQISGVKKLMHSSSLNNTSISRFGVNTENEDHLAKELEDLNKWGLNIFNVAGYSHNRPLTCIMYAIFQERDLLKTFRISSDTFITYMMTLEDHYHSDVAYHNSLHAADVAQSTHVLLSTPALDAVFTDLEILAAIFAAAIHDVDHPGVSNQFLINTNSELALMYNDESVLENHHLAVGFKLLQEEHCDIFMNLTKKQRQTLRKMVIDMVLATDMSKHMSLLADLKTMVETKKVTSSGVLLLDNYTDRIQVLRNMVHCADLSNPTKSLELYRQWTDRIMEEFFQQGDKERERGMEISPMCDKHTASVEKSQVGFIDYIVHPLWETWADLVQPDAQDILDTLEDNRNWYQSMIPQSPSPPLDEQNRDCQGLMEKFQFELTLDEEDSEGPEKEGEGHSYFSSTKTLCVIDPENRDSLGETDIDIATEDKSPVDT
Summary of the method: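 ACTOne HEK293 cells carry a modified cAMP-gated CNG channel and express endogenous PDE4; plated 1000 cells/well, compounds up to 22.9 uM final. Membrane-potential dye fluorescence (ex 535/em 590) was read; parental cells received 10 uM forskolin + 100 uM RO 20-1724.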

Measured: Potency

COC(=O)C1=C(C(=O)OC)[C@@H]2N(C)c3ccccc3[C@@]23C[C@@H](CO)N(C(=O)C2CCC2)C3=N1
not listed: [6] | [7]
inactive: all other assays above

COC(=O)C1=C(C(=O)OC)[C@@H]2Nc3ccccc3[C@@]23C[C@@H](C(=O)OC)N(C(=O)NC2CCCC2)C3=N1
not listed: [6] | [7]
inactive: all other assays above

COCCN1C(=O)N[C@@H](c2ccccc2)[C@@H](C(=O)OC)[C@H]1C
not listed: [6] | [7]
inactive: all other assays above

CCOC(=O)CN1C(=O)N[C@@H](c2ccc(Br)cc2)C(C(=O)OC)=C1C
not listed: [6] | [7]
inactive: all other assays above

COC/C=C/C1=CC2=CC(=O)C(C)(OC(=O)c3cnc4ccccc4n3)C(=O)C2=CN1c1ccccc1 (centres undefined)
not listed: [6] | [7]
inactive: all other assays above

COC(=O)C1=C(C)N(Cc2ccccc2)C(=O)N[C@H]1c1ccco1
not listed: [6] | [7]
inactive: all other assays above

COC(=O)CCC(=O)OC1(C)C(=O)C=C2C=C(C3CC3)N(CCCCO)C=C2C1=O (centres undefined)
not listed: [6] | [7]
inactive: all other assays above

C[C@H]1Cc2c(COc3ccccc3)nc3c(c2CO1)CN(C(=O)NCCc1c[nH]c2ccccc12)CC3
inactive: [1] | [2] | [3] | [5]

C[C@H]1Cc2c(-c3ccccc3)nc3c(c2CO1)CN(C(=O)C1CC1)CC3
inactive: [1] | [2] | [3] | [5]

O=C1c2cc(Br)ccc2O[C@@H](c2ccc3c(c2)OCO3)[C@@H]1O
inactive: [1] | [2] | [3] | [5]

CCO[C@H](c1cc(OC)cc([N+](=O)[O-])c1OC)[C@H](C)C=CCC(=O)OC
inactive: [1] | [2] | [3] | [5]

CCOC(=O)NN=C1C[C@@H](O)[C@@H](O)[C@@H]2[C@H]3C(=O)N(C4CCCCC4)C(=O)[C@@H]3CC[C@@H]12
inactive: [1] | [2] | [3] | [5]

CCN1C(=O)N[C@@H](c2ccccc2)[C@H](C(C)=O)[C@H]1C
inactive: [1] | [2] | [3] | [5]

CCN1C(=O)N[C@@H](c2cccc(F)c2)C(C(=O)OC)=C1C
inactive: [1] | [2] | [3] | [5]

CCCCC1=CC2=CC(=O)C(C)(OC(=O)CC)C(=O)C2=CN1CCCOC(C)C (centres undefined)
inactive: [1] | [2] | [3] | [5]

COC(=O)CCCC1=CC2=CC(=O)C(C)(OC(=O)c3cccs3)C(=O)C2=CN1c1cccc(C#N)c1 (centres undefined)
inactive: [1] | [2] | [3] | [5]

COC/C=C/C1=CC2=CC(=O)C(C)(OC(=O)c3cnc4ccccc4n3)C(=O)C2=CN1c1ccc(CO)cc1 (centres undefined)
inactive: [1] | [2] | [3] | [5]

CCCCC1=CC2=CC(=O)C(C)(OC(=O)CC)C(=O)C2=CN1Cc1ccco1 (centres undefined)
inactive: [1] | [2] | [3] | [5]

COC(=O)CCC(=O)OC1(C)C(=O)C2=CN(CC(C)C)C(c3ccc(OC)cc3)=CC2=C(Br)C1=O (centres undefined)
inactive: [1] | [2] | [3] | [5]

CC1(C)O[C@@H](C(O)(c2cc(F)c(F)c(F)c2)c2cc(F)c(F)c(F)c2)[C@H](C(O)(c2cc(F)c(F)c(F)c2)c2cc(F)c(F)c(F)c2)O1
active: [1] 671 nM | [2] 953 nM | [3] 379 nM | [5] 849 nM

COC(=O)C1=C(C(=O)OC)[C@@H]2Nc3ccccc3[C@@]23C[C@@H](C(=O)OC)N(S(=O)(=O)c2ccc(C)cc2)C3=N1
inactive: [1] | [2] | [3] | [5]

C=CC1=C2C=C(C3CC3)N(CCCN(CC)CC)C=C2C(=O)C(C)(OC(=O)c2ccco2)C1=O (centres undefined)
inactive: [1] | [2] | [3] | [5]

COC(=O)CCCC1=CC2=CC(=O)C(C)(OC(=O)c3cccs3)C(=O)C2=CN1c1ccccc1 (centres undefined)
inactive: [1] | [2] | [3] | [5]

COC(=O)C1=C(C)N(Cc2ccccc2)C(=O)N[C@H]1c1cccs1
inactive: [1] | [2] | [3] | [5]

COC(=O)N[C@H](CC(C)=O)c1ccc(Cl)cc1
inactive: [1] | [2] | [3] | [5]

COC(=O)C1=C(C(=O)OC)[C@@H]2N(C)c3ccccc3[C@@]23C[C@@H](C(=O)OC)N(S(=O)(=O)c2ccc(C#N)cc2)C3=N1
inactive: [1] | [2] | [3] | [5]

CCN1C(=O)N[C@@H](CCc2ccccc2)[C@H](C(=O)OC)[C@H]1C
not listed: [6] | [7]
inactive: all other assays above

COC(=O)C1=C(C(=O)OC)[C@@H]2N(C)c3ccccc3[C@@]23C[C@@H](CO)N(C(=O)c2ccco2)C3=N1
inactive: [1] | [2] | [3] | [5]

COC(=O)CCCC1=CC2=C(c3ccccc3)C(=O)C(C)(OC(=O)C3CCCC3)C(=O)C2=CN1CCc1ccccn1 (centres undefined)
inactive: [1] | [2] | [3] | [5]

CCOC(=O)CN1C(=O)N[C@@H](c2cccc(F)c2)C(C(C)=O)=C1C
inactive: [1] | [2] | [3] | [5]

COC(=O)CCCC1=CC2=CC(=O)C(C)(OC(=O)c3cccs3)C(=O)C2=CN1Cc1ccc2c(c1)OCO2 (centres undefined)
inactive: [1] | [2] | [4] | [5]

COC(=O)C1=C(C(=O)OC)[C@@H]2Nc3ccccc3[C@@]23C[C@@H](C(=O)OC)N(C(C)=O)C3=N1
inactive: [1] | [2] | [3] | [5]

COC/C=C/C1=CC2=CC(=O)C(C)(OC(=O)c3cnc4ccccc4n3)C(=O)C2=CN1CCCOC(C)C (centres undefined)
inactive: [1] | [2] | [4]

CCCCC1=CC2=CC(=O)C(C)(OC(=O)CC)C(=O)C2=CN1C(CO)CO (centres undefined)
inactive: [1] | [2] | [3] | [5]

COC(=O)C1=C(C)N(Cc2ccccc2)C(=O)N[C@H]1CCc1ccccc1
inactive: [1] | [2] | [3] | [5]

COC(=O)CCC(=O)OC1(C)C(=O)C2=CN(Cc3ccccc3)C(c3ccc(OC)cc3)=CC2=C(Br)C1=O (centres undefined)
inactive: [1] | [2] | [3] | [5]

COC(=O)C1=C(C(=O)OC)[C@@H]2N(Cc3ccccc3)c3ccccc3[C@@]23C[C@@H](C(=O)OC)N(C(=O)C2CCC2)C3=N1
not listed: [6] | [7]
inactive: all other assays above

COCCN1C(=O)N[C@@H](c2cccc(C(F)(F)F)c2)[C@@H](C(=O)OC)[C@H]1C
inactive: [1] | [2] | [3] | [5]

CCCCc1nc2c(c3c1C[C@H](C)OC3)CN(C(=O)N[C@@H](C)c1ccccc1)CC2
inactive: [1] | [2] | [3] | [5]

C=CCOC(=O)N[C@H](C(C(=O)OC)=C(C)NCc1ccccc1)c1cccc(F)c1
inactive: [1] | [2] | [4] | [5]

Cc1ccccc1Nc1oc(-c2ccccc2)nc1-c1ccc(C(F)(F)F)cc1
inactive: [1] | [2] | [3] | [5]

CCOC(=O)CN1C(=O)N[C@@H](CCc2ccccc2)C(C(C)=O)=C1C
inactive: [1] | [2] | [3] | [5]

COC(=O)[C@@H]1[C@@H](C)N(Cc2ccccc2)C(=O)N[C@H]1c1ccccc1
inactive: [1] | [2] | [4] | [5]

CCN1C(=O)N[C@@H](CCc2ccccc2)C(C(C)=O)=C1C
inactive: [1] | [2] | [4] | [5]

COC(=O)C1=C(C)N(CC2CC2)C(=O)N[C@H]1c1ccccc1
inactive: [1] | [2] | [4] | [5]

COC(=O)C1=C(C)N(Cc2ccccc2)C(=O)N[C@H]1c1cccc(F)c1
inactive: [1] | [2] | [4] | [5]

COCCN1C(=O)N[C@@H](c2cccs2)C(C(C)=O)=C1C
inactive: [1] | [2] | [3] | [5]

CC1(OC(=O)CCc2ccccc2)C(=O)C=C2C=C(c3ccc(C#N)cc3)N(C3CC3)C=C2C1=O (centres undefined)
inactive: [1] | [2] | [4] | [5]

O=C(NCc1ccccc1)[C@@H]1C[C@H]1[C@@H](NP(=O)(c1ccccc1)c1ccccc1)c1ccccc1
inactive: [6] | [7]

CCCCC1=CC2=C(c3ccco3)C(=O)C(C)(OC(=O)c3ccc(OC)cc3)C(=O)C2=CN1C1CC1 (centres undefined)
inactive: [1] | [2] | [4] | [5]

CC#CCN1c2ccccc2[C@]23C[C@@H](C(=O)OC)N=C2NC(C(=O)OC)=C(C(=O)OC)[C@H]13
inactive: [1] | [2] | [5]

CCOC(=O)CN1C(=O)N[C@@H](c2cccc(F)c2)C(C(=O)OC)=C1C
inactive: [1] | [2] | [5]

COC(=O)C1=C(C)N(Cc2ccccc2)C(=O)N[C@H]1c1ccc(Br)cc1
inactive: [1] | [2] | [4] | [5]

COC(=O)C1=C(C(=O)OC)[C@@H]2N(C)c3ccccc3[C@@]23C[C@@H](C(=O)OC)N(C(=O)CC(C)C)C3=N1
inactive: [1] | [2] | [4] | [5]

COCCN1C(=O)N[C@@H](c2ccco2)C(C(=O)OC)=C1C
inactive: [1] | [2] | [4] | [5]

CO[C@@H]1/C=C\O[C@]2(C)Oc3c(C)c(O)c4c(O)c(c(/C=N\N5CCN(C)CC5)c(O)c4c3C2=O)NC(=O)/C(C)=C\C=C/[C@H](C)[C@H](O)[C@H](C)[C@H](O)[C@H](C)[C@H](OC(C)=O)[C@@H]1C
inactive: [7]

CCN1C(=O)N[C@@H](c2ccco2)C(C(C)=O)=C1C
inactive: [1] | [2] | [4] | [5]

COC(=O)[C@@H]1[C@H](CCc2ccccc2)NC(=O)N(Cc2ccccc2)[C@H]1C
inactive: [1] | [2] | [4] | [5]

CC[C@H](C)[C@@H](NC(=O)O[C@@H]1C(=O)c2cc(Br)ccc2O[C@H]1c1cccc(OC)c1)C(=O)OC
inactive: [1] | [2] | [5]

CCCCC1=CC2=C(c3ccco3)C(=O)C(C)(OC(=O)c3ccc(OC)cc3)C(=O)C2=CN1c1ccccc1 (centres undefined)
inactive: [1] | [2] | [4] | [5]

O=C(NCc1ccccc1)[C@H]1C[C@@H]1[C@H](NP(=O)(c1ccccc1)c1ccccc1)c1ccccc1
inactive: [6] | [7]

COC(=O)CCC(=O)OC1(C)C(=O)C2=CN(C3CC3)C(c3ccc(OC)cc3)=CC2=C(Br)C1=O (centres undefined)
inactive: [1] | [2] | [4] | [5]

COC(=O)C1=C(C(=O)OC)[C@@H]2N(C)c3ccccc3[C@@]23C[C@@H](C(=O)OC)N=C3N1
inactive: [1] | [2] | [4] | [5]

COC(=O)C1=C(C(=O)OC)[C@@H]2N(C)c3ccc(OC)cc3[C@@]23C[C@@H](C(=O)OC)N=C3N1
inactive: [1] | [2] | [4] | [5]
